# Where “and” joins values, the source holds several entries; their conditions need not be identical. Equal values may be shown once. Calls of active or inactive are those of the source. Unless noted, no stated cut-off is given here; in the data, active means inhibition above about 80%; inactive means the rest.
# Tests used:
# [1] = target: NAD(+) hydrolase SARM1 (Homo sapiens) (UniProt Q6SZW1); assay: blocking NAD cleavage by SARM1 SAM-TIR – cell lysate, NAD-Glo luminescence (AID 1508614;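 active means compound whose remaining NAD level is above about 45 nM, limit read from the data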); details: SAM-TIR HEK293T lysate NADase, at 1 µM, stronger effect = higher value
# [2] = target: Mitogen-activated protein kinase 7 (Homo sapiens) (UniProt Q13164); assay: Gal4-ERK5 driven luciferase induction – cell-based, HTS, primary screen (AID 1508626;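 active means luciferase signal above three times the same-plate solvent-only control wells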;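 further: luciferase driven by Gal4-ERK5 fusion binding five Gal4 sites before minimal TATA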); details: HeLa Gal4-ERK5 transactivation, 18 h, at 5 µM, stronger effect = higher value
# [3] = galactose survival enhancers in mitochondrial complex I cybrids – cell-based, galactose medium, ATP luminescence, primary screen (AID 1645843;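 active means z-score of at least 1.8 in each of two replicates, scored against plate mean and spread of sample wells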;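 further: positive z means more ATP and so rescue of galactose-driven cybrid death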); details: complex I mutant cybrid cells, 72 h, stronger effect = higher value
# [4] = growth inhibition, single agent or in combination, cell-based, chromothripsis tumors, cisplatin or BGB combos (AID 1671449); details: LFS_MB_P medulloblastoma cells;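 further: cells exposed for 96 hours; 0% = vehicle DMSO and 100% = killing by high DMSO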
# [5] = growth inhibition, single agent and combos, cell-based, chromothripsis tumors, cisplatin or BGB combos (AID 1671450); details: HDN33 neuroblastoma cells, stronger effect = higher value;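 further: cells exposed to compound for four days; 0% = vehicle DMSO and 100% = cell killing by high DMSO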
# [6] = growth inhibition, single agents and combos, ICB984, cell-based, cisplatin or BGB combos, synergistic combos for chromothripsis tumors (AID 1671451; call rule not given here;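 further: cells exposed for 96 hours before readout; 0% = vehicle DMSO and 100% = killing by high DMSO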); details: ICB984 medulloblastoma cells, drug combinations, stronger effect = higher value
# [7] = growth inhibition, single agents and combos, LFS_MB_1R, cell-based, cisplatin or BGB combos, synergistic combos for chromothripsis tumors (AID 1671452); details: LFS_MB_1R medulloblastoma cells, stronger effect = higher value;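 further: cells exposed for 96 hours before readout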
# [8] = growth inhibition, single agents and combos, HTB85, cell-based, BGB or cisplatin IC20 combos, synergistic combos for chromothripsis tumors (AID 1671453); details: HTB85 osteosarcoma cells, drug combinations, stronger effect = higher value;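 further: cells exposed for 96 hours before readout; 0% = vehicle DMSO and 100% = high DMSO killing control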
# [9] = growth inhibition, single agents and combos, CRL2098, cell-based, BGB or cisplatin IC20 combos, synergistic combos for chromothripsis tumors (AID 1671454); details: CRL2098 osteosarcoma cells, drug combinations, stronger effect = higher value;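 further: cells exposed for 96 h before readout; 0% = vehicle DMSO and 100% = killing by high DMSO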
# [10] = growth inhibition, single agents and combos, HD-MB03, cell-based, BGB or cisplatin IC20 combos, synergistic combos for chromothripsis tumors (AID 1671455; in the data active means inhibition above about 83%;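 further: 0% = vehicle DMSO and 100% = high DMSO as cytotoxic control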); details: HD-MB03 medulloblastoma cells, stronger effect = higher value
# [11] = growth inhibition, single agents and combos, UWB1.289, cell-based, BGB or cisplatin combos, synergistic combos for chromothripsis tumors (AID 1671456); details: UWB1.289 ovarian carcinoma cells, stronger effect = higher value;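 further: cells exposed to compound for four days; 0% = vehicle DMSO and 100% = killing by high DMSO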
# [12] = growth inhibition, single agents and combos, LFS_MB_2R, cell-based, cisplatin combos, synergistic combos for chromothripsis tumors (AID 1671457); details: LFS_MB_2R medulloblastoma cells, stronger effect = higher value;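 further: cells exposed to compound for four days before readout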
# [13] = growth inhibition, MDA-MB-436, cell-based, BGB or cisplatin combos, synergistic combos for chromothripsis tumors (AID 1671458; call rule not given here;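 further: cells exposed for 96 hours; 0% = vehicle DMSO and 100% = killing by high DMSO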); details: MDA-MB-436 breast carcinoma growth inhibition, drug combinations, stronger effect = higher value
# [14] = UWB1.289_BRCA1 ovarian cancer growth, cell-based, BGB or cisplatin combinations (AID 1671459); details: UWB1.289 BRCA1 ovarian carcinoma, drug combinations, stronger effect = higher value
# [15] = drug combination toxicity in non-malignant astrocytes – cell-based, BGB or cisplatin IC20 combos, cytotoxicity control for chromothriptic childhood tumor combination screen (AID 1671460); details: Human astrocytes, viability inhibition, drug combinations, at 0.5 µM, stronger effect = higher value;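 further: cells exposed to compounds for 96 hours before viability readout; 0% = vehicle and 100% = killing control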
# [16] = BT084 cell growth, single and combined drugs, ICGC_MB145, cisplatin and BGB IC40 combos (AID 1671461); details: BT084 medulloblastoma cells, drug combinations, stronger effect = higher value;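 further: cells exposed to drugs for 96 hours; 0% = vehicle DMSO and 100% = high DMSO full killing control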
# [17] = RCMB18 cell growth, single agent and combined, cisplatin and BGB IC40 combos (AID 1671462); details: RCMB18 medulloblastoma cells, stronger effect = higher value;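 further: cells exposed to compound for four days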
# [18] = CRL1545 cell growth, single agent and combined, cisplatin and BGB IC20 combos (AID 1671464); details: CRL1545 osteosarcoma cells, stronger effect = higher value;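 further: cells exposed to compound for 96 hours before readout; 0% = vehicle DMSO and 100% = high DMSO killing control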
# [19] = system: F380Y; assay: BK channel mutant inhibitors and activators – cell-based, U2OS BacMam, thallium flux, beta subunits, selectivity assay, profiling panel (AID 1259406;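 active means thallium flux through the channel raised or lowered by more than 3 SD from vehicle-only wells, actives on both sides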;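 further: initial slope of Thallos dye fluorescence rise after thallium is added; log ratio against the mean of 0.3% DMSO vehicle wells on the same plate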); details: U2OS BacMam BK variants, at 30 µM
# [20] = system: F380Y/beta1; assay: as above; details: U2OS BacMam BK variants, at 30 µM
# [21] = measured here: combination with BGB IC40, at 0.05 µM
# [22] = measured here: with BGB IC20 combination, at 0.5 µM
# [23] = measured here: with cisplatin IC20 combination, at 0.5 µM
# [24] = measured here: combination with cisplatin, at 0.5 µM
# [25] = measured here: combination with cisplatin, at 5 µM
# Chain of Mitogen-activated protein kinase 7 (Homo sapiens) (Q13164 whole entry, looked up, the tested form may be a part): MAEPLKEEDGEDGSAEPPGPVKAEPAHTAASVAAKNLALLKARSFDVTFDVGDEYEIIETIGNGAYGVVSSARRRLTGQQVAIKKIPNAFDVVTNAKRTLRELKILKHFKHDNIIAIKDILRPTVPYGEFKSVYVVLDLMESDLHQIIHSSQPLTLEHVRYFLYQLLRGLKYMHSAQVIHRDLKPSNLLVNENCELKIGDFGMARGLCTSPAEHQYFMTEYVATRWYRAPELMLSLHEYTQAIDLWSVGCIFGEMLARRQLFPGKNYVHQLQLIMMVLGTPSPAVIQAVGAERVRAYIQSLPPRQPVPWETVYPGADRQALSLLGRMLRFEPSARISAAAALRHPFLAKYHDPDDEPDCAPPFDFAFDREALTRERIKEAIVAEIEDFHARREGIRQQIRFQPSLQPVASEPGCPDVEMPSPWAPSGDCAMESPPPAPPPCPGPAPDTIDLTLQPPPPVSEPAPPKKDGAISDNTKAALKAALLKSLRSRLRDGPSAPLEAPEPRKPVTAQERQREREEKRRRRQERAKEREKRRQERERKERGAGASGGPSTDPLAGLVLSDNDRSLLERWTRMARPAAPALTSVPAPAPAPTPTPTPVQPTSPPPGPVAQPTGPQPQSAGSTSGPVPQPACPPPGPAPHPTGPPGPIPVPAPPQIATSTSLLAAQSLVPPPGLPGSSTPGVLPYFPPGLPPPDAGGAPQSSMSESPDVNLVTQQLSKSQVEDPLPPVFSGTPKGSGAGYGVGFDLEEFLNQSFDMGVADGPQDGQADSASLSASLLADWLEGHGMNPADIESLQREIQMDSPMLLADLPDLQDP
# Chain of NAD(+) hydrolase SARM1 (Homo sapiens) (Q6SZW1 whole entry, looked up, the tested form may be a part): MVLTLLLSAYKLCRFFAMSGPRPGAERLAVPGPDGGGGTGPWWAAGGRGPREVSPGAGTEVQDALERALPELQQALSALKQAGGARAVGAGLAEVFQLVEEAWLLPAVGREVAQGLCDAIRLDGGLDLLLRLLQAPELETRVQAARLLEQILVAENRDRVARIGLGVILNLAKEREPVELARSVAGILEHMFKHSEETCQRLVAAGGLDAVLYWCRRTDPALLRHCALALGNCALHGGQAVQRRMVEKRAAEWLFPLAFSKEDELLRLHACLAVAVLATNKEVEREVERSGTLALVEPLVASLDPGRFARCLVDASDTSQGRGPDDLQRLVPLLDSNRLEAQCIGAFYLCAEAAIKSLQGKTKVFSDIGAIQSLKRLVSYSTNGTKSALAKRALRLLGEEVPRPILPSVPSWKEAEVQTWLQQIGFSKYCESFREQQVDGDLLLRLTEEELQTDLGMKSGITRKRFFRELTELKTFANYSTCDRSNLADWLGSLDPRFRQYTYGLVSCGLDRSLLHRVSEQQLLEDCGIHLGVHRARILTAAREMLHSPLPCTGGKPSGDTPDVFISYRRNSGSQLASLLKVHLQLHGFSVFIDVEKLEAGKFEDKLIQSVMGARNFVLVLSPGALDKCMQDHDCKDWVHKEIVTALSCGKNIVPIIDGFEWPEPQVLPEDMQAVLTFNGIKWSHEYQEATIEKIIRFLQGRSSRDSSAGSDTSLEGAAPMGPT
compound,measurement,setting,value
CCN1CCN(c2cc3c(cc2F)c(=O)c(C(=O)O)cn3C2CC2)CC1,remaining NAD,[1],10 nM (inactive)
same,luciferase signal,[2],144 AU (inactive)
same,z-score,[3],-0.045 (inactive) and 0.1 (inactive)
same,inhibition,"[4]; at 0.5 µM, stronger effect = higher value",-14.6% (inactive)
same,inhibition,"[4]; measured here: combination with BGB IC20, at 0.005 µM",-15.1%
same,inhibition,"[4]; measured here: combination with BGB IC40, at 0.005 µM",-16%
same,inhibition,[4]; [21],-15.4%
same,inhibition,"[4]; measured here: combination with cisplatin, at 0.5 µM, stronger effect = higher value",-35.9%
same,inhibition,"[4]; measured here: combination with cisplatin, at 5 µM, stronger effect = higher value",-7.57%
same,inhibition,"[5]; BGB combo, at 5 µM",-5.32%
same,inhibition,[5]; at 0.5 µM,-11.2% (inactive)
same,inhibition,"[5]; cisplatin combo, at 5 µM",14%
same,inhibition,[5]; [22],-32.1%
same,inhibition,[5]; [23],1.88%
same,inhibition,"[5]; single agent, at 5 µM",-10.9%
same,inhibition,"[6]; BGB IC20 combo, at 0.005 µM",-8.19%
same,inhibition,"[6]; BGB IC40 combo, at 0.005 µM",-15.5%
same,inhibition,"[6]; BGB IC40 combo, at 0.05 µM",-15.7%
same,inhibition,[6]; at 0.5 µM,-30.1% (inactive)
same,inhibition,"[6]; cisplatin combo, at 0.05 µM",-18.9%
same,inhibition,"[6]; cisplatin combo, at 0.5 µM",-33.6%
same,inhibition,"[6]; cisplatin combo, at 5 µM",5.13%
same,inhibition,"[6]; measured here: 5 uM single agent, at 5 µM",-24%
same,inhibition,[7]; at 0.5 µM,-17.4% (inactive)
same,inhibition,[7]; [21],-29.3%
same,inhibition,[7]; [24],-5.5%
same,inhibition,[7]; [25],-5.5%
same,inhibition,[8]; at 0.5 µM,4.78% (inactive)
same,inhibition,"[8]; measured here: with BGB IC20, at 0.5 µM",-19%
same,inhibition,"[8]; measured here: with BGB IC20, at 5 µM",-4.03%
same,inhibition,"[8]; measured here: with cisplatin IC20, at 0.5 µM",19.5%
same,inhibition,"[8]; measured here: with cisplatin IC20, at 5 µM",-34%
same,inhibition,"[8]; single agent, at 5 µM",-31.7%
same,inhibition,[9]; at 0.5 µM,-28.3% (inactive)
same,inhibition,"[9]; measured here: combination with BGB at IC20, at 0.5 µM",-35.5%
same,inhibition,"[9]; measured here: combination with cisplatin at IC20, at 0.5 µM",-26.8%
same,inhibition,[10]; at 0.5 µM,-4.62% (inactive)
same,inhibition,"[10]; measured here: combo with BGB at IC20, at 0.5 µM",-3.92%
same,inhibition,"[10]; measured here: combo with cisplatin at IC20, at 0.5 µM",-4.26%
same,inhibition,[11]; at 0.5 µM,-2.08% (inactive)
same,inhibition,"[11]; measured here: inhibition with BGB combination, at 0.05 µM",-31.5%
same,inhibition,"[11]; measured here: inhibition with cisplatin combination, at 0.05 µM",-8.73%
same,inhibition,[12]; at 0.5 µM,-19.4% (inactive)
same,inhibition,[12]; [24],-28.5%
same,inhibition,[12]; [25],-100%
same,inhibition,[13]; at 0.5 µM,-32.9% (inactive)
same,inhibition,"[13]; measured here: BGB combination, at 0.5 µM",-15.3%
same,inhibition,"[13]; measured here: BGB combination, at 5 µM",-31.3%
same,inhibition,"[13]; measured here: cisplatin combination, at 0.5 µM",-56.8%
same,inhibition,"[13]; measured here: cisplatin combination, at 5 µM",-40.4%
same,inhibition,"[14]; BGB combination, concentration series, at 5 µM",-7.62%
same,inhibition,[14]; at 0.5 µM,-4.92% (inactive)
same,inhibition,"[14]; cisplatin combination, concentration series, at 5 µM",-6.59%
same,inhibition,[15],-1.67% (inactive)
same,inhibition,[15]; measured here: combo with BGB IC20,-3.12%
same,inhibition,[15]; measured here: combo with cisplatin IC20,-14.1%
same,inhibition,[16]; at 0.5 µM,-38.8% (inactive)
same,inhibition,"[16]; cisplatin combination, at 0.5 µM",-21.3%
same,inhibition,"[16]; cisplatin combination, at 5 µM",-23.4%
same,inhibition,"[16]; measured here: BGB IC40 combination 0.05 uM, at 0.05 µM",-13.2%
same,inhibition,"[16]; single agent, at 5 µM",-37.9%
same,inhibition,[17]; at 0.5 µM,-17.8% (inactive)
same,inhibition,"[17]; cisplatin combo, at 5 µM",-22.9%
same,inhibition,"[17]; measured here: BGB IC40 combination, at 0.05 µM",-24.4%
same,inhibition,[17]; [24],-16%
same,inhibition,"[17]; single agent, at 5 µM",-19.4%
same,inhibition,[18]; at 0.5 µM,13.5% (inactive)
same,inhibition,[18]; [22],6.58%
same,inhibition,[18]; [23],15.1%
same,inhibition,"[18]; single agent, at 0.05 µM",-0.132%
same,inhibition,"[18]; single agent, at 5 µM",12.7%
same,log fold change Tl+ flux,[19],-0.0402 (inactive)
same,log fold change Tl+ flux,[20],0.00744 (inactive)
